Bioassay records deposited in PubChem by National Center for Advancing Translational Sciences (NCATS).
An excerpt weighted towards active compounds, which were near 1.3% of everything screened.
12-LOX inh: Primary qHTS assay for inhibitors of human arachidonate 12S-lipoxygenase (ALOX12): Round 2. Potency, µM (titrated, usually from 108 µM), for the others: top-dose activity change, negative = inhibition, hits mostly inhibitors. purified 12hLO, xylenol orange hydroperoxide absorbance. 580,000 tested, 1.1% active; note: % is set by controls: 0 for no effect and ±100 for the full control effect
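Purified human 12hLO (150 nM final) in 25 mM Hepes, 0.01% Triton X-100, pH 7.0 was preincubated 15 min at room temperature with compound. Then 40 uM arachidonic acid was added, 30 min. Hydroperoxide was read by Fe-XO absorbance ratio 573/405 nm.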
EPAC1 antagonist: qHTS for Antagonist of cAMP-regulated guanine nucleotide exchange factor 3 (EPAC1): primary screen; Rap guanine nucleotide exchange factor 3 (Homo sapiens), O95398; 360,000 tested, 0.14% active; Potency, µM (doses to about 115 µM), for inactives: top-dose activity change, negative = inhibition, most hits filed as inhibitors; EPAC1 GEF assay, Rap1b-BODIPY-GDP exchange fluorescence;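 note: plate controls were vehicle for no effect and positive control for full effect; nearly all actives have a fitted effect of over 50% in size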
Target sequence (O95398 whole entry, looked up): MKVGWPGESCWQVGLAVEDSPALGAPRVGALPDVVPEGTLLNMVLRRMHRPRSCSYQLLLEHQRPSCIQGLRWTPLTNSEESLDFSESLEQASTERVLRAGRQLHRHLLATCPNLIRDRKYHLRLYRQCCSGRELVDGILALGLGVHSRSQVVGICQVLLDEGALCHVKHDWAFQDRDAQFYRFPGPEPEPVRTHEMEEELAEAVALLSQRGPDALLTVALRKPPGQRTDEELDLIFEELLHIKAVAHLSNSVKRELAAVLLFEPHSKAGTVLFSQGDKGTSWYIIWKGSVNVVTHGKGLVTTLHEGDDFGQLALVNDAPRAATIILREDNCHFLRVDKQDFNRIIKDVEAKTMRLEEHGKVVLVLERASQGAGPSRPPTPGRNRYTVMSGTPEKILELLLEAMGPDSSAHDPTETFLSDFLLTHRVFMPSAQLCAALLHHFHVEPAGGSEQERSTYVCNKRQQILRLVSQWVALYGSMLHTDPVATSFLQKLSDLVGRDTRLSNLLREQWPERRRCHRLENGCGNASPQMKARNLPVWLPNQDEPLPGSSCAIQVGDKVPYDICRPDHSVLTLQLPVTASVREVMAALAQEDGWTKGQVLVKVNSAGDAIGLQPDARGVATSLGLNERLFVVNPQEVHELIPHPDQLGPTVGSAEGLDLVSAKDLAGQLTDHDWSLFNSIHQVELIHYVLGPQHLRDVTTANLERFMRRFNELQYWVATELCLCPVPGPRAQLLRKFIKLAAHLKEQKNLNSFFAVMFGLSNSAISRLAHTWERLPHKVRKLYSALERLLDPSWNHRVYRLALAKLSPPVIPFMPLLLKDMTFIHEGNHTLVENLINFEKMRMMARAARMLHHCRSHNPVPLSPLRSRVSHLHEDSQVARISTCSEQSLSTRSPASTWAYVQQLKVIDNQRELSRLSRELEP
EPAC2 ag: qHTS for Agonist of cAMP-regulated guanine nucleotide exchange factor 4 (EPAC2): primary screen; Rap guanine nucleotide exchange factor 4 (Homo sapiens), Q8WZA2; EPAC2 activation, biochemical qHTS; response scale: 100% = 6.5 mM cAMP response; Potency, µM (doses to about 154 µM), for inactives: at the top dose activation, hits mostly activators; 360,000 tested, 0.079% active; note: nearly all actives have a fitted effect of over 50% in size
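qHTS, titration series. 100 nM EPAC2 / 250 nM Rap1B-BODIPY-GDP / 50 uM GDP; RT; ex 480/em 540 nm, 5-min reads to 30 min. Norm. to 6.5 mM cAMP = activation.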
EPAC1 agonist: qHTS for Agonist of cAMP-regulated guanine nucleotide exchange factor 3 (EPAC1): primary screen | Potency, µM (doses to about 154 µM), inactives show top-dose activation, usual class: activators | EPAC1 agonist qHTS, biochemical assay; response scale: 100% = response to 6.5 mM cAMP | 360,000 tested, 0.073% active | Rap guanine nucleotide exchange factor 3 (Homo sapiens), O95398; note: nearly all actives have a fitted effect of over 60% in size
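Compounds were pinned as a concentration titration into mixtures of EPAC1 (100 nM), BODIPY-GDP-loaded Rap1B (250 nM) and GDP (50 uM). After 5 min at room temperature, fluorescence was followed for 30 min; activity was scaled to 6.5 mM cAMP.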
USP1-UAF1 inh: Inhibitors of USP1/UAF1: Primary Screen. recombinant USP1/UAF1, Ub-Rhodamine cleavage fluorescence. 390,000 tested, 0.23% active. AID 743255, 2014. Potency, µM (top dose mostly 57.1 µM), for inactives: at the highest dose activity change, negative = inhibition, usual class: inhibitors; note: % is set by controls: 0 for no effect and ±100 for the full control effect; nearly all actives have a fitted effect of over 60% in size
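In this screen, compounds sit with the deubiquitinase complex (1nM) for 15 min at room temperature before Ub-Rho is added at 150nM final. Fluorescence rise is then followed for 6 reads every 60 seconds.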
EPAC2 antag: qHTS for Antagonist of cAMP-regulated guanine nucleotide exchange factor 2 (EPAC2): primary screen | EPAC2 GEF exchange of Rap1B-BODIPY-GDP, fluorescence | 360,000 tested, 0.18% active | AID 720708, 2013 | Potency, µM (highest dose often 114 µM), without a hit: at the top dose activity, negative = inhibition, most hits filed as inhibitors | Rap guanine nucleotide exchange factor 4 (Homo sapiens), Q8WZA2; note: % is set by controls: 0 for no effect and ±100 for the full control effect; nearly all actives have a fitted effect of over 45% in size
* marks the source's active call; other numbers are inactive results; ! = not confirmed by another sample; [ ] = remark or other dose. Calls come from the whole dose curve; as a rule, active = well fitted curve in the direction sought with a large enough effect; inconclusive = small, poorly fitted or top-dose-only effect, or another doubt; inactive = no such curve, though single readings can be large; an effect the other way counts as inactive or inconclusive. Potency is the fitted concentration of half-maximal effect.

What do the screens show for `Cc1cc(C)c2nc(SCC(=O)NCCC3=CCCCC3)cc(C)c2c1`?
12-LOX inh: 15.8µM*; EPAC1 antagonist: -8.8%; EPAC2 ag: -11.9%; EPAC1 agonist: 9.6%; USP1-UAF1 inh: -4.8%; EPAC2 antag: 8.8%

Results for CCOC(=O)c1oc2ccccc2c1CN1CCCCC1 ?
12-LOX inh: -9.9%; EPAC1 antagonist: -3.4%; EPAC2 ag: 5.4%; EPAC1 agonist: 9.1%; USP1-UAF1 inh: -4.1%; EPAC2 antag: 0.3%

What do the screens show for `CCC(C)NC(=O)CSc1ncc(-c2ccc(Cl)cc2)o1` (centres undefined)?
12-LOX inh: 3.5%

How did CN1C(=O)Cc2cc(-c3csc(-c4ccc(F)cc4)n3)ccc21 do in these assays?
12-LOX inh: -11.6%

Results for S=C1NCCc2ccccc2C1c1ccccc1Cl (centres undefined) ?
12-LOX inh: inconclusive; EPAC1 antagonist: -10.4%; EPAC2 ag: 7.8%; EPAC1 agonist: 5.0%; USP1-UAF1 inh: -8.7%; EPAC2 antag: -1.4%

How did N#CC(C#N)=C1C=C2C=C(N3CCCCCC3)CCC2CC1 (centres undefined) do in these assays?
12-LOX inh: -7.8%; EPAC1 antagonist: 135.0%; EPAC2 ag: 88.9%; EPAC1 agonist: 94.4%; USP1-UAF1 inh: 3.98µM*; EPAC2 antag: 238.6%[57.1 µM]

What do the screens show for `O=C(N/N=C/c1cccs1)c1ccccc1Cl`?
12-LOX inh: 13.1%

What do the screens show for `Oc1ccc(Br)cc1/C=N/n1c(COc2ccccc2)n[nH]c1=S`?
12-LOX inh: 8.91µM*; EPAC1 antagonist: 1.7%; EPAC2 ag: 8.0%; EPAC1 agonist: 9.2%; USP1-UAF1 inh: -14.7%; EPAC2 antag: -0.6%

What do the screens show for `Fc1ccc(NC(=S)Nc2cc(-c3ccccc3)[nH]n2)cc1Cl`?
12-LOX inh: 28.2µM*; EPAC1 antagonist: -16.4%; EPAC2 ag: 12.3%; EPAC1 agonist: 2.6%; USP1-UAF1 inh: -19.0%; EPAC2 antag: 21.8%

Results for CCCNC(=O)c1ccc2c(=O)c(O)c(-c3ccc(C)cc3)[nH]c2c1 ?
12-LOX inh: -13.9%; EPAC1 antagonist: -15.8%; EPAC2 ag: -5.8%; EPAC1 agonist: 1.2%; USP1-UAF1 inh: -8.7%; EPAC2 antag: -23.1%

Results for O=[N+]([O-])c1cc(-c2ccc(C(=S)N3CCOCC3)o2)ccc1Cl ?
12-LOX inh: 12.6µM*; EPAC1 antagonist: -12.3%; EPAC2 ag: 10.2%; EPAC1 agonist: -1.6%; USP1-UAF1 inh: inconclusive; EPAC2 antag: -3.7%

Results for CN(C)c1ccc(NC(=O)c2cccc(N(C)C)c2)cc1 ?
12-LOX inh: -39.9%

How did CCOC(=O)c1ccc(NC(=O)c2c(NCc3cccc(OC)c3OC)sc3c2CCC3)cc1 do in these assays?
12-LOX inh: -19.8%; USP1-UAF1 inh: -32.6%

How did COC(=O)c1sc(=S)n(-c2cccc(OC)c2)c1N do in these assays?
12-LOX inh: 12.6µM*

Results for C=CCOC(=O)c1cc(-c2ccc(/C=C3\C(=O)NC(=O)C(C#N)=C3C)o2)ccc1Cl ?
12-LOX inh: 7.08µM*; EPAC1 antagonist: inconclusive; EPAC2 ag: -8.6%; EPAC1 agonist: 5.9%; USP1-UAF1 inh: -26.0%; EPAC2 antag: inconclusive

Results for CCOc1ccc(NC(=O)CN(C)C(=O)c2cc(-c3cccs3)nn2-c2ccccc2)cc1OCC ?
12-LOX inh: -11.9%; EPAC1 antagonist: 26.9%; EPAC2 ag: -8.5%; EPAC1 agonist: -11.4%; USP1-UAF1 inh: -17.5%; EPAC2 antag: 36.0%

How did CCOC(=O)C1=C(O)/C(=C\c2ccc(CNS(=O)(=O)c3ccc(Br)cc3)o2)N=C1C do in these assays?
12-LOX inh: 44.7µM*; EPAC1 antagonist: inconclusive; EPAC2 ag: -4.2%; EPAC1 agonist: 0.9%; USP1-UAF1 inh: -19.2%; EPAC2 antag: 6.8%

What do the screens show for `O=[N+]([O-])c1ccccc1-c1ccc(C(=S)N2CCCC2)o1`?
12-LOX inh: 39.8µM*; EPAC1 antagonist: -20.4%; EPAC2 ag: -1.4%; EPAC1 agonist: 3.8%; USP1-UAF1 inh: inconclusive; EPAC2 antag: -18.0%

What do the screens show for `CCOc1cccc2cc(C(=O)N3CCN(c4ccccc4C)CC3)c(=O)oc12`?
12-LOX inh: 5.2%

Results for Clc1ccc(Sc2ccc(Sc3ccc(Cl)cc3)nn2)cc1 ?
12-LOX inh: -7.9%
